Assay results from the supplement of paper PMC5919970.
Counter-ions that a name gives are not always drawn. Whole data set: some 2,000 compounds, median “fractional viability relative to vehicle” near 0.92, cut for the lowest 2% near 0.11. This excerpt belongs to a sample that is enriched for the lowest values.

Tested on: TYKNU
Experiment: fractional viability relative to vehicle; TYKNU is a high-grade serous ovarian cancer line; higher = less growth inhibition
Details: 72 h, genotype: OPA1 knockout (sgOPA1 #2)
How it was run: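 Drug treatment lasted 72 h, with cells grown at 37 °C in 5% CO2 in RPMI 1640 supplemented with 10% FBS. Beforehand, TYKNU control cells or their lentiCRISPRv2 knockout derivatives had been seeded at 500 cells per well into drug-stamped 384-well plates carrying a ~2100-compound library at 2 or 10 μM, in duplicate. Viability came from Cell Titer Glo luminescence, with averaged duplicate treatment wells normalised to duplicate control wells in the same plate position.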

Row | SMILES | fractional viability (2uM) | fractional viability (10uM)
1 | CC(=O)O[C@H]1C[C@@H]2CC[C@@H]3[C@H](CC[C@@]4(C)[C@H]3C[C@H]([N+]3(C)CCCCC3)[C@@H]4OC(C)=O)[C@@]2(C)C[C@@H]1[N+]1(C)CCCCC1 [Pancuronium dibromide] | 1 | 0.976
2 | Cc1sc2c(c1C)C(c1ccc(Cl)cc1)=N[C@@H](CC(=O)Nc1ccc(O)cc1)c1nnc(C)n1-2 | 0.634 | 0.619
3 | Nc1nc(N)nc(NC2CC2)n1 [Cyromazine] | 1.01 | 0.994
4 | C[N+]1(C)[C@@H]2C[C@@H](OC(=O)[C@H](CO)c3ccccc3)C[C@H]1[C@@H]1O[C@@H]12 [Methscopolamine] | 0.982 | 0.966
5 | CN1c2ccccc2C(NCCCCCCC(=O)O)c2ccc(Cl)cc2S1(=O)=O (stereo not given) [Tianeptine sodium] | 1.15 | 1.02
6 | CC1=C(O)C(=O)C=C2C1=CC=C1[C@@]2(C)CC[C@@]2(C)[C@@H]3C[C@](C)(C(=O)O)CC[C@]3(C)CC[C@]12C [Celastrol] | 0.123 | 0.0841
7 | Cn1c(CCCC(=O)O)nc2cc(N(CCCl)CCCl)ccc21 [Bendamustine HCl] | 1.1 | 1.11
8 | Cc1cc(SCc2sc(-c3ccc(C(F)(F)F)c(F)c3)nc2C)ccc1OCC(=O)O | 0.824 | 0.75
9 | CC(C)=CCC[C@]1(C)C=Cc2c(O)c3c(c(CC=C(C)C)c2O1)O[C@]12C(=C[C@@H]4C[C@H]1C(C)(C)O[C@@]2(C/C=C(/C)C(=O)O)C4=O)C3=O [Gambogic Acid] | 0.0971 | 0.0282
10 | CCCN1CCO[C@@H]2c3cc(O)ccc3OC[C@H]21 | 0.95 | 1.01
11 | CN[C@@H]1C[C@H]2O[C@@](C)([C@@H]1OC)n1c3ccccc3c3c4c(c5c6ccccc6n2c5c31)C(=O)NC4 [Staurosporine] | 0.264 | 0.0922
12 | CC(=O)Nc1ccc(OC[C@](C)(O)C(=O)Nc2ccc([N+](=O)[O-])c(C(F)(F)F)c2)cc1 [Andarine] | 1.18 | 1.18
13 | CN1[C@@H]2C[C@@H](OC(=O)[C@H](CO)c3ccccc3)C[C@H]1[C@@H]1O[C@@H]12 [Scopolamine HBr] | 1.29 | 0.892
14 | Cc1cccc(C)c1NC1=NCCCS1 [Xylazine HCl] | 0.823 | 0.79
15 | C[C@H]1CNCCc2ccc(Cl)cc21 [Lorcaserin HCl] | 1.04 | 1.02
16 | O=[N+]([O-])/C=C/c1ccc2c(c1)OCO2 | 0.477 | 0.113
17 | C=CCN1CC[C@]23c4c5ccc(O)c4O[C@H]2C(=O)CC[C@@]3(O)[C@H]1C5 [Naloxone HCl] | 0.816 | 0.957
18 | COc1ccc(C(CN(C)C)C2(O)CCCCC2)cc1 (stereo not given) [Venlafaxine] | 1.21 | 1
19 | CN1[C@@H]2CC(O)C[C@H]1[C@@H]1O[C@@H]12 (stereo not given in full) [Scopine] | 0.96 | 0.768
20 | CCOc1ccccc1-n1c(C(C)N2CCN(C(=O)COc3ccc(Cl)cc3)CC2)nc2ccccc2c1=O (stereo not given) [Erastin] | 0.45 | 0.0976

Row | SMILES | fractional viability (2uM) | fractional viability (10uM)
21 | CN1CCC(c2c[nH]c3ccc(O)cc23)CC1 | 0.838 | 0.922
22 | C[C@@H]1CC[C@@]2(OC1)O[C@H]1C[C@H]3[C@@H]4CC=C5C[C@@H](O[C@@H]6O[C@H](CO)[C@@H](O[C@@H]7O[C@@H](C)[C@H](O)[C@@H](O)[C@H]7O)[C@H](O)[C@H]6O[C@@H]6O[C@@H](C)[C@H](O)[C@@H](O)[C@H]6O)CC[C@]5(C)[C@H]4CC[C@]3(C)[C@H]1[C@@H]2C [Dioscin] | 0.289 | 0.0918
23 | CN1CCN(c2nc3ccccc3nc2Cl)CC1 | 1.15 | 0.988
24 | COc1cc(OC)c(OC)cc1C=O [Asaraldehyde] | 1.16 | 1.15
25 | O=C1CC[C@@]2(O)[C@H]3Cc4ccc(O)c5c4[C@@]2(CCN3CC2CC2)[C@H]1O5 [Naltrexone HCl] | 1.07 | 1.12
26 | O=C(O[C@H]1C[N+]2(CCCOc3ccccc3)CCC1CC2)C(O)(c1cccs1)c1cccs1 [Aclidinium Bromide] | 0.952 | 0.927
27 | CCCN1C[C@H](CSC)C[C@@H]2c3cccc4[nH]cc(c34)C[C@H]21 [Pergolide mesylate] | 0.978 | 0.96
28 | CC1(C)CC(O)CC(C)(C)N1[O] [Tempol] | 0.982 | 1.06
29 | COC[C@H]1OC(=O)c2coc3c2[C@@]1(C)C1=C(C3=O)[C@@H]2CCC(=O)[C@@]2(C)C[C@H]1OC(C)=O [Wortmannin] | 0.744 | 0.149
30 | CC[C@@H]1/C=C/C=C/C[C@H](C)[C@H](O)[C@](C)(O)C(=O)[C@H](C)[C@@H](O)[C@H](C)C(=O)[C@H](C)[C@@H](O)[C@H](C)/C=C/C(=O)O[C@H]2[C@@H](C)[C@@H](CC1)O[C@@]1(CC[C@@H](C)[C@@H](C[C@H](C)O)O1)[C@@H]2C [Oligomycin A] | 1.01 | 0.871
31 | CCNC(=O)C[C@@H]1N=C(c2ccc(Cl)cc2)c2cc(OC)ccc2-n2c(C)nnc21 | 0.715 | 0.794
32 | CC(C)NCC(O)c1ccccc1Cl (stereo not given) [Clorprenaline HCl] | 0.911 | 0.968
33 | c1cc2c(cc1[C@H]1OC[C@H]3[C@@H]1CO[C@@H]3c1ccc3c(c1)OCO3)OCO2 [Sesamin] | 1.06 | 0.894
34 | C[C@H]1CCC/C=C/[C@@H]2C[C@H](O)C[C@H]2[C@H](O)/C=C/C(=O)O1 [Brefeldin A] | 0.269 | 0.277
35 | C=CC[C@]1(O)CC[C@H]2[C@@H]3CCC4=CC(=O)CCC4=C3C=C[C@@]21C [Altrenogest] | 0.97 | 0.84
36 | C[C@]12N[C@H](Cc3ccccc31)c1ccccc12 [MK-801 (Dizocilpine)] | 1.04 | 0.956
37 | O=C(Oc1ccc([N+](=O)[O-])cc1)N1CCC(C(O)(c2ccc3c(c2)OCO3)c2ccc3c(c2)OCO3)CC1 | 0.994 | 0.739
38 | CCN1CCN(C(=O)Cc2ccc(Nc3ncc(F)c(Nc4ccc(C(=O)Nc5ccccc5Cl)cc4)n3)cc2)CC1 [Aurora A Inhibitor I] | 1.03 | 0.0801
39 | [O-][n+]1ccccc1[S-].[O-][n+]1ccccc1[S-].[Zn+2] [Zinc Pyrithione] | 0.0671 | 0.0336
40 | C1=C2CCCN[C@H]2[C@@H]2C[C@H]1[C@H]1CCCCN1C2 [Aloperine] | 1.02 | 0.89
